# Test results from paper PMC7862700, “An all-to-all approach to the identification of sequence-specific readers for epigenetic DNA modifications on cytosine”.
# Key:
# Test in all cases: DAPPL (digital affinity profiling via proximity ligation, sequencing); 10 mM Tris-HCl pH 7.5, 50 mM NaCl, 1 mM DTT, 4% glycerol, room temperature, 30 min; GST-TFs on glutathione beads, 16-mer random dsDNA library, 0.1% formaldehyde crosslink after washing; high values mean tight binding
# FEV = target: T1, FEV (Homo sapiens, UniProt Q99581 1-238); conditions: protein: recombinant; tags: N-terminal GST; dsDNA, one strand shown
# T1 sequence: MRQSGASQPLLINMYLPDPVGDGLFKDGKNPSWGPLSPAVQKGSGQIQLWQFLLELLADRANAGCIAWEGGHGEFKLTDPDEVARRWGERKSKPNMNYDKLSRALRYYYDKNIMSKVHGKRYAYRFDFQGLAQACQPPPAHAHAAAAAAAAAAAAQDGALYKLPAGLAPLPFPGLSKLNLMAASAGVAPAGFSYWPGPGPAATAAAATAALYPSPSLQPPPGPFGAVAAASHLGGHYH
# Summary of the method: (§1)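 Binding signal is each hexamer's read frequency for a factor divided by its frequency in the tag-only sample. The factors were GST-fused human transcription factors from yeast, captured on glutathione beads, DNA-barcoded and pooled with that sample. Pools were incubated with 200 nmole of a random double-stranded 16-mer DNA library in Tris/NaCl/DTT/glycerol buffer at room temperature for 30 min, then washed, crosslinked with 0.1% formaldehyde, proximity-ligated with BsaI/T4 ligase (1 h, 37 °C), PCR-amplified and sequenced on an Illumina NextSeq500.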
# ETV5 = ETV5 (Homo sapiens, UniProt P41161 1-510); conditions: protein: recombinant; tags: N-terminal GST; dsDNA, one strand shown
# Chain of ETV5 (P41161 whole entry): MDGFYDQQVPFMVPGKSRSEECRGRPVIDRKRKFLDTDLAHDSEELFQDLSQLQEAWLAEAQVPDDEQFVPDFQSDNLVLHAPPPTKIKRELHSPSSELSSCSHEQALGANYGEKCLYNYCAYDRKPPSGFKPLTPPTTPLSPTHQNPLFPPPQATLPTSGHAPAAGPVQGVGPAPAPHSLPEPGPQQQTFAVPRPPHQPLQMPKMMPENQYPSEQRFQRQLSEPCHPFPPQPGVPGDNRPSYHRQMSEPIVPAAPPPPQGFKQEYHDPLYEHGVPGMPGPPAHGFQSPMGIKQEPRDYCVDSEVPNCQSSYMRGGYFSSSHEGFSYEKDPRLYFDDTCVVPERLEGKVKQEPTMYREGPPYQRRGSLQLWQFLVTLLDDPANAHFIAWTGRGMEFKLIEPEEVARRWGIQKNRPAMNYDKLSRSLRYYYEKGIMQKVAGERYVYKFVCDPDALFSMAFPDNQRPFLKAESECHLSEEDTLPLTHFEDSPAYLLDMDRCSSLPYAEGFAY
# Summary of the method: as §1
# HSF1 = HSF1 (Homo sapiens, UniProt Q00613 1-529); conditions: protein: recombinant; tags: N-terminal GST; chain copies: 3; dsDNA, one strand shown
# Chain of HSF1 (Q00613 whole entry): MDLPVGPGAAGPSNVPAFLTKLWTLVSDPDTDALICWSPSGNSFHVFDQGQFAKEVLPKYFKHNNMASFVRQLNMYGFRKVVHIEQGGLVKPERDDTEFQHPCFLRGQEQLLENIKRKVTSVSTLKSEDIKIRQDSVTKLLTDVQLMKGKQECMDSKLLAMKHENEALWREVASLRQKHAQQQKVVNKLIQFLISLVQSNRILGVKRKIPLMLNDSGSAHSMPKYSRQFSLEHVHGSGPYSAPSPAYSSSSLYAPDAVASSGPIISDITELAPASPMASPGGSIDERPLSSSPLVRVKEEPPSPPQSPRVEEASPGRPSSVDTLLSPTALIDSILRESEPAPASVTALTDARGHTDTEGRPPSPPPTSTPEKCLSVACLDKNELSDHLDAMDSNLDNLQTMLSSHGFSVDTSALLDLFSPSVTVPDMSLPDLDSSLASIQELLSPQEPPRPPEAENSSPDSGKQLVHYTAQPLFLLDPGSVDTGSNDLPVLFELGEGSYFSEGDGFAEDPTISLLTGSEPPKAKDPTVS
# Summary of the method: as §1
# SPIC = target: T2, SPIC (Homo sapiens, UniProt Q8N5J4 1-248); conditions: protein: recombinant; tags: N-terminal GST; dsDNA, one strand shown
# T2 sequence: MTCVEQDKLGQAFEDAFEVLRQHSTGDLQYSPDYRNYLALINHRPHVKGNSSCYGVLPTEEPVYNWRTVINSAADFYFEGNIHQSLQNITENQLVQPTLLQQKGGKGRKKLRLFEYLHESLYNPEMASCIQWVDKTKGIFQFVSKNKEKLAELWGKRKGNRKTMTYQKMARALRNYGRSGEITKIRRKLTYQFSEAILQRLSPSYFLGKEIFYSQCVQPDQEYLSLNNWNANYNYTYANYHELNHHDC
# Summary of the method: as §1
# ELF4 = ELF4 (Homo sapiens, UniProt Q99607 1-663); conditions: protein: recombinant; tags: N-terminal GST; dsDNA, one strand shown
# Chain of ELF4 (Q99607 whole entry): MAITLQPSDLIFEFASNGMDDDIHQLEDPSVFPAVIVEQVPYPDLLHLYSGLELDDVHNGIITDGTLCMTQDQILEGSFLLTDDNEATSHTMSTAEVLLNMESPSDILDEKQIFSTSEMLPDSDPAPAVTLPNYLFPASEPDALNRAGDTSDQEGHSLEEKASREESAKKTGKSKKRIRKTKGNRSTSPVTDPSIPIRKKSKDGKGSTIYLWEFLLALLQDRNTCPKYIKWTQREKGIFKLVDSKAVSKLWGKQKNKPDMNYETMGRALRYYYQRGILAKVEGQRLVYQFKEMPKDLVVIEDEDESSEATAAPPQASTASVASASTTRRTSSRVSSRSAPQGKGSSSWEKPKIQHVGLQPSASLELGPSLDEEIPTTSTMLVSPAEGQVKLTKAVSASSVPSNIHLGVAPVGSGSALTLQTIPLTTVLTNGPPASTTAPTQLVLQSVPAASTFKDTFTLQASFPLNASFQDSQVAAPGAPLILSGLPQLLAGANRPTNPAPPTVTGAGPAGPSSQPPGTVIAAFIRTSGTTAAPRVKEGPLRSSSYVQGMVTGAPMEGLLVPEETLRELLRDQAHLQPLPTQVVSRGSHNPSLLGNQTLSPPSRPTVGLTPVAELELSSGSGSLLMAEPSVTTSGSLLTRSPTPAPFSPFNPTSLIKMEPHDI
# Summary of the method: as §1
# ELK4 = target: T3, ELK4 (Homo sapiens, UniProt P28324-2 1-405); conditions: protein: recombinant; tags: N-terminal GST; dsDNA, one strand shown
# T3 sequence: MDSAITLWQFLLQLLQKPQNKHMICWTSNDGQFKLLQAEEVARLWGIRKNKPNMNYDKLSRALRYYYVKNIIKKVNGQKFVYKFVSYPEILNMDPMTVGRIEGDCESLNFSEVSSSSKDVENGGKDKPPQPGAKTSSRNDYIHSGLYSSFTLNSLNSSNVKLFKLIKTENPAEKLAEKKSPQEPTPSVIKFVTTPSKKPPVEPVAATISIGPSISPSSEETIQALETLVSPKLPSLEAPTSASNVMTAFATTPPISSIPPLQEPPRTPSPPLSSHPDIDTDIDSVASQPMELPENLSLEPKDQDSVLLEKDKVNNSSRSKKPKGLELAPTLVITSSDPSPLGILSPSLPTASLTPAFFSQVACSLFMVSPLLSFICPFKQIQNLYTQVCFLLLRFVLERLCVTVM
# Summary of the method: as §1
# ETV2 = target: T4, ETV2 (Homo sapiens, UniProt O00321 1-342); conditions: protein: recombinant; tags: N-terminal GST; dsDNA, one strand shown
# T4 sequence: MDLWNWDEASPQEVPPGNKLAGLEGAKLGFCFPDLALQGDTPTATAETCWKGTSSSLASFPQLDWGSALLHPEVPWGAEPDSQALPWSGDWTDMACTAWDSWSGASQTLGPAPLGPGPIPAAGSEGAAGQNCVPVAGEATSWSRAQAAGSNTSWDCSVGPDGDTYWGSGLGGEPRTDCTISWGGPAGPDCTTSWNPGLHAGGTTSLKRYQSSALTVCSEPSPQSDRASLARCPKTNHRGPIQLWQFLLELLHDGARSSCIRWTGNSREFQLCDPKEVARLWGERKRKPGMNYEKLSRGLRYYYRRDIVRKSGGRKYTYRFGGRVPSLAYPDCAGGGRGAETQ
# Summary of the method: as §1
# ELF3 = target: T5, ELF3 (Homo sapiens, UniProt P78545 1-371); conditions: protein: recombinant; tags: N-terminal GST; dsDNA, one strand shown
# T5 sequence: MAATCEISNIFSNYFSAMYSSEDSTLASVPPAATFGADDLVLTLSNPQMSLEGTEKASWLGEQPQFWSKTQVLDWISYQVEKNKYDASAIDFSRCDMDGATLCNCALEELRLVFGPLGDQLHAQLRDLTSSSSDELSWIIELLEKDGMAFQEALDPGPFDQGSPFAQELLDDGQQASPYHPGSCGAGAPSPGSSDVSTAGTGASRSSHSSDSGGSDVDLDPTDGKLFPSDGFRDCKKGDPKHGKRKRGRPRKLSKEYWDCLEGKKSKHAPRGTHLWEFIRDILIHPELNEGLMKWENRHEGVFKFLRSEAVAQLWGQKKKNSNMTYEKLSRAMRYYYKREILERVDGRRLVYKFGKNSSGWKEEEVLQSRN
# Summary of the method: as §1
# CRX = CRX (Homo sapiens, UniProt O43186 1-299); conditions: protein: recombinant; tags: N-terminal GST; dsDNA, one strand shown
# Chain of CRX (O43186 whole entry): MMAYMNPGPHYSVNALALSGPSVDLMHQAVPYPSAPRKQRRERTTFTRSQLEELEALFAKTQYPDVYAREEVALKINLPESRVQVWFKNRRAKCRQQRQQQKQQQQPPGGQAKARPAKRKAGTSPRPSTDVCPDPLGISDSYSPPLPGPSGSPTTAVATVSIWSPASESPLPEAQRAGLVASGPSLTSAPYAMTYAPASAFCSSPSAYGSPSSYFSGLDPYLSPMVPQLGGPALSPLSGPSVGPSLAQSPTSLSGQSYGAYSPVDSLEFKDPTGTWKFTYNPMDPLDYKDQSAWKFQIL
# Summary of the method: as §1
# ETV1 = ETV1 (Homo sapiens, UniProt P50549 1-477); conditions: protein: recombinant; tags: N-terminal GST; dsDNA, one strand shown
# Chain of ETV1 (P50549 whole entry): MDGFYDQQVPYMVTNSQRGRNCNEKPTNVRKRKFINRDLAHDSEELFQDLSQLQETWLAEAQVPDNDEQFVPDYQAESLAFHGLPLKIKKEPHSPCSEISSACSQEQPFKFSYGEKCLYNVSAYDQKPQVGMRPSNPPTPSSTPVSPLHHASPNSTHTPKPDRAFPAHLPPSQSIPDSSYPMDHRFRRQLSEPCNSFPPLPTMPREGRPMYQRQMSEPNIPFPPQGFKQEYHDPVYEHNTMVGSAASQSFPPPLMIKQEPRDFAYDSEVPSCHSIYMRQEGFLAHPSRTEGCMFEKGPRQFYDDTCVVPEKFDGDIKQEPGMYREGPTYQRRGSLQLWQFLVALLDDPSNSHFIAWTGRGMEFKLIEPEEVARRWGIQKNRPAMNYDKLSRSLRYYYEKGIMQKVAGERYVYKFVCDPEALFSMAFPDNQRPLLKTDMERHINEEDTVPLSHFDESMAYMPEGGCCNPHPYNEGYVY
# Summary of the method: as §1
# ERF = target: T6, ERF (Homo sapiens, UniProt P50548 1-548); conditions: protein: recombinant; tags: N-terminal GST; dsDNA, one strand shown
# T6 sequence: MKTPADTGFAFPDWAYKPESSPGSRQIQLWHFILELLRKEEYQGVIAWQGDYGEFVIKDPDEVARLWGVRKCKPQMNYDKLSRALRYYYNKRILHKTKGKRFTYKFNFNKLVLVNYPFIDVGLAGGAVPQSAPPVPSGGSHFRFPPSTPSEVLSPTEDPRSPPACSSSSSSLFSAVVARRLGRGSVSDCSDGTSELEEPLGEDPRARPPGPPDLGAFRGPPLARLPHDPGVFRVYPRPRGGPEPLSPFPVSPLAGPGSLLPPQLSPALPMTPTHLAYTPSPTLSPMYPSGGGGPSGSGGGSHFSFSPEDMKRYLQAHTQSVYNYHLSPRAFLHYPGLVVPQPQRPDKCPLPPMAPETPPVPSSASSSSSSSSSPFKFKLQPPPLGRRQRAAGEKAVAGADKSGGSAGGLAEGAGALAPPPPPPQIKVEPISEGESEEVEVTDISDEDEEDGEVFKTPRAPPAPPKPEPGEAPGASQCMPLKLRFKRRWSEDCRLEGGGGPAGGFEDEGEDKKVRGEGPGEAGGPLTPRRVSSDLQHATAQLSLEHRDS
# Summary of the method: as §1
# ETV3L = target: T7, ETV3L (Homo sapiens, UniProt Q6ZN32 1-361); conditions: protein: recombinant; tags: N-terminal GST; dsDNA, one strand shown
# T7 sequence: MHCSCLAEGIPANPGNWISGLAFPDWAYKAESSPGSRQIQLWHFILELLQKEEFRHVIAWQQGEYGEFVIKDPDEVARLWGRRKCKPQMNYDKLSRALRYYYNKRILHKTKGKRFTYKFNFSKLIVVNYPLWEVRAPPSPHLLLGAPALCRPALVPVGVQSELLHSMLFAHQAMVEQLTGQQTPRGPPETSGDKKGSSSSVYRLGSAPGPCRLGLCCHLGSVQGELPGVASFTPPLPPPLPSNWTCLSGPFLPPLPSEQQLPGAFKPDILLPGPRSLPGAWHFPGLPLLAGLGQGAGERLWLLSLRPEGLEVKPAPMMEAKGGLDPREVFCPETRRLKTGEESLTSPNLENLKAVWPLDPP
# Summary of the method: as §1
# ETS2 = target: T8, ETS2 (Homo sapiens, UniProt P15036 1-469); conditions: protein: recombinant; tags: N-terminal GST; dsDNA, one strand shown
# T8 sequence: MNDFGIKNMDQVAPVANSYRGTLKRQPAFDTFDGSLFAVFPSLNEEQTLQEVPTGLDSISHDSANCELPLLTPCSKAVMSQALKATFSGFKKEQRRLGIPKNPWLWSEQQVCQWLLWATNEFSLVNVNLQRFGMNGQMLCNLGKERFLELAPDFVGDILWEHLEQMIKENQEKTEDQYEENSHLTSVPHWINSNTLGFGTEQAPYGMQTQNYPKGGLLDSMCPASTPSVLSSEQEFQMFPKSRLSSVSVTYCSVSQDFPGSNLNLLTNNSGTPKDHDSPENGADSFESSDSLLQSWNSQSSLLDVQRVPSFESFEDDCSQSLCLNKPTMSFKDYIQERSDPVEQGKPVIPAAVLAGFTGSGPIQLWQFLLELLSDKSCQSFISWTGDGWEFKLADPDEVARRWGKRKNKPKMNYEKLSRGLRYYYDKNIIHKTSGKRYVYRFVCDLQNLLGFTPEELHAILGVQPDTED
# Summary of the method: as §1
# SPDEF = target: T9, SPDEF (Homo sapiens, UniProt O95238 1-335); conditions: protein: recombinant; tags: N-terminal GST; dsDNA, one strand shown
# T9 sequence: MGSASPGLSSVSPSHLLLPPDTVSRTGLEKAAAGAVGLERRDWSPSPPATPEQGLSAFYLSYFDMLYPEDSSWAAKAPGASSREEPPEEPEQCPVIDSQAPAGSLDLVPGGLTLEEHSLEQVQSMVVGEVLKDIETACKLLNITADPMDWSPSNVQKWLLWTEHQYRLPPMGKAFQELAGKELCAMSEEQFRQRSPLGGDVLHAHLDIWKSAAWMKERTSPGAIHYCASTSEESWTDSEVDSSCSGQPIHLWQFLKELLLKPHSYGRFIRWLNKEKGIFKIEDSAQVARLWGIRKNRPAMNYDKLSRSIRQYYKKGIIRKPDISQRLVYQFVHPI
# Summary of the method: as §1
# ETV7 = target: T10, ETV7 (Homo sapiens, UniProt Q9Y603 1-341); conditions: protein: recombinant; tags: N-terminal GST; dsDNA, one strand shown
# T10 sequence: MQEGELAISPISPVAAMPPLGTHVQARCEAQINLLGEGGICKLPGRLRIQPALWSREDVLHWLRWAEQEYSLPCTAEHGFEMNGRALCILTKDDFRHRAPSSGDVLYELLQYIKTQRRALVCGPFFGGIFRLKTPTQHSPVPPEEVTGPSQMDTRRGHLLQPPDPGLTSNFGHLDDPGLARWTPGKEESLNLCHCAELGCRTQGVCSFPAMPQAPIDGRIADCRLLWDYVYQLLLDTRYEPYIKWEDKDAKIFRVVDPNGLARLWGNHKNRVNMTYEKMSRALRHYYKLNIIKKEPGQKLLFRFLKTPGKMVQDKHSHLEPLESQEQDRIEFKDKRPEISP
# Summary of the method: as §1
# ELF5 = target: T11, ELF5 (Homo sapiens, UniProt Q9UKW6-2 1-255); conditions: protein: recombinant; tags: N-terminal GST; dsDNA, one strand shown
# T11 sequence: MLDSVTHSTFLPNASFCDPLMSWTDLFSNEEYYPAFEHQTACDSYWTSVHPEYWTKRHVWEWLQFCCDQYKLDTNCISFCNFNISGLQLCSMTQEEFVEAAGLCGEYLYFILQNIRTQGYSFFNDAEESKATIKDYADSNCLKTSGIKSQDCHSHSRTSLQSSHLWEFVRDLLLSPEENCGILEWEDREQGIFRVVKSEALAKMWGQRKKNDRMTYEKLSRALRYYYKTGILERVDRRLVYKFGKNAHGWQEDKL
# Summary of the method: as §1
# ETV3 = target: T12, ETV3 (Homo sapiens, UniProt P41162-2 1-143); conditions: protein: recombinant; tags: N-terminal GST; dsDNA, one strand shown
# T12 sequence: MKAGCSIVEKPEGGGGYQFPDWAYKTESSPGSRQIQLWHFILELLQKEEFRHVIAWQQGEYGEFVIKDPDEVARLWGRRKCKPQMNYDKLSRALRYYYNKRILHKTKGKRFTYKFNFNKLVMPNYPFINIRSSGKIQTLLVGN
# Summary of the method: as §1
# ETV6 = ETV6 (Homo sapiens, UniProt P41212 1-452); conditions: protein: recombinant; tags: N-terminal GST; dsDNA, one strand shown
# Chain of ETV6 (P41212 whole entry): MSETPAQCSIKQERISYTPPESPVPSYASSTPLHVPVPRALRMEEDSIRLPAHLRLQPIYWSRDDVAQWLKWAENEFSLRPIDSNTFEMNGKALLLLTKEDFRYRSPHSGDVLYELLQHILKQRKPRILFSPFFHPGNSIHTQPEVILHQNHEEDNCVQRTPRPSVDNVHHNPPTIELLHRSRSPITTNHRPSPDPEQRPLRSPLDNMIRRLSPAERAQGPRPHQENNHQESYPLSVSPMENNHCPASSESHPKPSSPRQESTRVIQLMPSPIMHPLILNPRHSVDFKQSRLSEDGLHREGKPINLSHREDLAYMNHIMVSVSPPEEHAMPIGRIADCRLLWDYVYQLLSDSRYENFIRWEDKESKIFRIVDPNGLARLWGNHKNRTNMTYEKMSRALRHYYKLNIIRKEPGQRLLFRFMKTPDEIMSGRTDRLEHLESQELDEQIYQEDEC
# Summary of the method: as §1
sequence,measurement,setting,value
CTGCTT,binding signal,FEV,"1.8 fold enrichment (6-mer frequency, TF over GST control)"
same,binding signal,ETV5,"1.66 fold enrichment (6-mer frequency, TF over GST control)"
same,binding signal,HSF1,"1.53 fold enrichment (6-mer frequency, TF over GST control)"
same,binding signal,SPIC,"1.8 fold enrichment (6-mer frequency, TF over GST control)"
same,binding signal,ELF4,"1.68 fold enrichment (6-mer frequency, TF over GST control)"
same,binding signal,ELK4,"1.88 fold enrichment (6-mer frequency, TF over GST control)"
same,binding signal,ETV2,"1.93 fold enrichment (6-mer frequency, TF over GST control)"
same,binding signal,ELF3,"1.28 fold enrichment (6-mer frequency, TF over GST control)"
same,binding signal,CRX,"1.69 fold enrichment (6-mer frequency, TF over GST control)"
same,binding signal,ETV1,"1.73 fold enrichment (6-mer frequency, TF over GST control)"
same,binding signal,ERF,"1.67 fold enrichment (6-mer frequency, TF over GST control)"
same,binding signal,ETV3L,"1.7 fold enrichment (6-mer frequency, TF over GST control)"
same,binding signal,ETS2,"1.63 fold enrichment (6-mer frequency, TF over GST control)"
same,binding signal,SPDEF,"1.67 fold enrichment (6-mer frequency, TF over GST control)"
same,binding signal,ETV7,"1.57 fold enrichment (6-mer frequency, TF over GST control)"
same,binding signal,ELF5,"1.64 fold enrichment (6-mer frequency, TF over GST control)"
same,binding signal,ETV3,"1.75 fold enrichment (6-mer frequency, TF over GST control)"
same,binding signal,ETV6,"1.71 fold enrichment (6-mer frequency, TF over GST control)"
